Laboratory results: PubChem BioAssay (EPA / NIEHS)
Inconclusive results are not listed. Active and inactive are the calls of the source. Rule for the calls: active = hit-call score of the fitted dose curve at least 0.9, where 1 is the maximum; inconclusive = response in the unintended direction; inactive = score below 0.9.

Molecular target: Oxysterols receptor LXR-beta (Homo sapiens) (UniProt P55055)
Sequence (P55055 whole entry, looked up): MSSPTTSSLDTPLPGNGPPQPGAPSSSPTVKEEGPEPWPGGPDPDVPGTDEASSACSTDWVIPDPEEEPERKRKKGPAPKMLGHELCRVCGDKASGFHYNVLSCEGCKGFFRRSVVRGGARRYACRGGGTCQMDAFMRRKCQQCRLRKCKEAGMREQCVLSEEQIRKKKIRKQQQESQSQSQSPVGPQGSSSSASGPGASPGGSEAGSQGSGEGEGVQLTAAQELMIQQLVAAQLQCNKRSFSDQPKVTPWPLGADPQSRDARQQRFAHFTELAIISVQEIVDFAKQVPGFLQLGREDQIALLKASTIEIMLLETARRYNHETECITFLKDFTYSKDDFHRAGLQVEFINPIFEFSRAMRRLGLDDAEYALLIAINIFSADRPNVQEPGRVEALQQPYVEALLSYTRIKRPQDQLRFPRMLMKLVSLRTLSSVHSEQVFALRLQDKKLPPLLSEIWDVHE
Experiment: ATG_LXRb_TRANS: Attagene TRANS-FACTORIAL HepG2 Assay for human Liver X Receptor beta (LXRb) (AID 2282981)
Conditions: HepG2 Attagene TRANS GAL4-LXRb reporter, mRNA
Summary of the method: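 Multiplexed reporter assay, HepG2, 24 h dosing. Fluorescence of labelled RT-PCR products after capillary electrophoresis gives transcript level; positive fitting direction relative to DMSO.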
With O=S(=O)(O)c1ccc(N=Nc2c(O)ccc3ccccc23)cc1 the outcome was “inactive”.
For O=C(Oc1ccccc1)c1ccccc1O, the outcome was “inactive”.
In the case of CCCCCCO, the outcome is reported as “inactive”.
In the case of N#CC1(N)CCCCC1, the outcome is reported as “inactive”.
With CCOC(=O)CC(=O)c1ccccc1 the outcome was “inactive”.
With CC=C(C)C(C)=O the outcome was “inactive”.
With COc1nccnc1CC(C)C the outcome was “inactive”.
For C=C(C)[C@@H]1CC=C(C)CC1, the outcome was “inactive”.

Molecular target: Hepatocyte nuclear factor 4-alpha (Homo sapiens) (UniProt P41235)
Sequence (P41235 whole entry, looked up): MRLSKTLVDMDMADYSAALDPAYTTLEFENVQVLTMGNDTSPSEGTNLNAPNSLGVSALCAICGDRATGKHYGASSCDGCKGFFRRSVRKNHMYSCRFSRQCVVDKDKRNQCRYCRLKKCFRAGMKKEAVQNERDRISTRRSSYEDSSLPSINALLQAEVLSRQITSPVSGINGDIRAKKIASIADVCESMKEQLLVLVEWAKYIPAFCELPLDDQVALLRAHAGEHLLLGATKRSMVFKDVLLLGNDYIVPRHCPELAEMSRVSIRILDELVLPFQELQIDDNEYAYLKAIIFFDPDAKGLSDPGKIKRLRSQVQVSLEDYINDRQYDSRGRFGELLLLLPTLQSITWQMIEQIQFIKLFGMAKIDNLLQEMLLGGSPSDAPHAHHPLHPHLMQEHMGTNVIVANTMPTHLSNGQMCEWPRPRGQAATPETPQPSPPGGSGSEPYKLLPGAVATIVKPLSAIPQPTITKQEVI
Experiment: ATG_HNF4a_TRANS: Attagene TRANS-FACTORIAL HepG2 Assay for human Hepatocyte Nuclear Factor 4 alpha (HNF4a) (AID 2282982)
Conditions: HepG2 HNF4a transactivation reporter, mRNA readout
Summary of the method: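 Endpoint reflects transcriptional activation of a GAL4-UAS reporter by an HNF4a-GAL4 chimera in transfected HepG2 cells, 24 h post-dosing. Fluorescence from RT-PCR products separated by capillary electrophoresis; DMSO baseline.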
With NC(=O)Nc1ccccc1 the outcome was “inactive”.
With CCCCOCC(C)O (centres undefined) the outcome was “inactive”.
In the case of CC1OC(=O)C(C)OC1=O (centres undefined), the outcome is reported as “inactive”.
For CC1=CCC2CC1C2(C)C (centres undefined), the outcome was “inactive”.
In the case of Nc1ccc(C(=O)O)cc1, the outcome is reported as “inactive”.
For CCC(C)N (centres undefined), the outcome was “inactive”.
In the case of CC(=O)OCCc1ccccc1, the outcome is reported as “inactive”.
In the case of COC(=O)c1ccccc1C, the outcome is reported as “inactive”.
With C[Si](C)(C)N[Si](C)(C)C the outcome was “inactive”.
For COCC(=O)O, the outcome was “inactive”.
For CC(=O)CC(=O)Nc1ccccc1C, the outcome was “inactive”.

Tested on: not listed separately
Experiment: ATG_M_06_TRANS: Attagene TRANS-FACTORIAL HepG2 Assay for M06 Transcription Factor (Internal Marker) (AID 2282983)
Conditions: HepG2 Attagene TRANS M06 internal marker reporter
Summary of the method: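 Multi-reporter-transfected HepG2, 24 h treatment; reporter transcripts quantified via RT-PCR, primer-extension labelling and CE. DMSO-normalized gain-of-signal fit.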
In the case of CCCCOCC(C)O (centres undefined), the outcome is reported as “inactive”.
In the case of C=CC(=O)NCOCCCC, the outcome is reported as “inactive”.
With CC1OC(=O)C(C)OC1=O (centres undefined) the outcome was “inactive”.
In the case of CC1=CCC2CC1C2(C)C (centres undefined), the outcome is reported as “inactive”.
In the case of CCCCOC(=O)C(C)CC (centres undefined), the outcome is reported as “inactive”.
For CCCc1ccc(O)c(OC)c1, the outcome was “inactive”.
For O=C(O)C1CCC(C(=O)O)CC1 (centres undefined), the outcome was “inactive”.
With O=C(Oc1ccccc1)c1ccccc1O the outcome was “inactive”.
In the case of CCCCCCO, the outcome is reported as “inactive”.
In the case of CCC(C)N (centres undefined), the outcome is reported as “inactive”.
With C1CNCCN1 the outcome was “inactive”.
For CC(C)c1ccc(O)c(C(C)C)c1, the outcome was “inactive”.
In the case of COc1cc(O)c(C(=O)c2ccccc2)cc1S(=O)(=O)O, the outcome is reported as “inactive”.
For CC(=O)OCCc1ccccc1, the outcome was “inactive”.
With O=C(O)/C=C/c1ccccc1 the outcome was “inactive”.
In the case of CC(C)CCCCCOC(=O)CS, the outcome is reported as “inactive”.
For CC=C(C)C(C)=O, the outcome was “inactive”.
With Cc1c(Cl)cccc1Cl the outcome was “inactive”.
For C[Si](C)(C)N[Si](C)(C)C, the outcome was “inactive”.
In the case of CC(C)CC(=O)OCc1ccccc1, the outcome is reported as “inactive”.
With CC(CC(C)C)=NO the outcome was “inactive”.
In the case of COc1nccnc1CC(C)C, the outcome is reported as “inactive”.
For C=C(C)[C@@H]1CC=C(C)CC1, the outcome was “inactive”.
With C=Cc1cccc(C)c1 the outcome was “inactive”.
In the case of CN(C)Cc1cc(CN(C)C)c(O)c(CN(C)C)c1, the outcome is reported as “inactive”.
With CC(=O)CC(=O)Nc1ccccc1C the outcome was “inactive”.

Tested on: not listed separately
Experiment: ATG_M_32_TRANS: Attagene TRANS-FACTORIAL HepG2 Assay for M32 Transcription Factor (Internal Marker) (AID 2282984);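 note: transcript level of a background control reporter unit measured by RT-PCR and capillary electrophoresis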
Conditions: HepG2 Attagene TRANS M32 internal marker reporter
Summary of the method: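 Internal-marker readout from a multiplexed transcription reporter panel. HepG2 cells were transfected with GAL4-UAS reporter units, treated 24 hours, and reporter transcript levels determined by fluorescence after RT-PCR and capillary separation.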
With NC(=O)Nc1ccccc1 the outcome was “inactive”.
In the case of C=CC(=O)NCOCCCC, the outcome is reported as “inactive”.
In the case of CC1OC(=O)C(C)OC1=O (centres undefined), the outcome is reported as “inactive”.
With CC1=CCC2CC1C2(C)C (centres undefined) the outcome was “inactive”.
In the case of Nc1ccc(C(=O)O)cc1, the outcome is reported as “inactive”.
For C1CNCCN1, the outcome was “inactive”.
With CC(C)c1ccc(O)c(C(C)C)c1 the outcome was “inactive”.
With N#CC1(N)CCCCC1 the outcome was “inactive”.
For CC(=O)OCCc1ccccc1, the outcome was “inactive”.
With O=C(O)/C=C/c1ccccc1 the outcome was “inactive”.
With CC(C)CCCCCOC(=O)CS the outcome was “inactive”.
With CC/C=C\CCOC(=O)c1ccccc1O the outcome was “inactive”.
With COCC(=O)O the outcome was “inactive”.
In the case of C=Cc1cccc(C)c1, the outcome is reported as “inactive”.
